Experimental data published in PubChem BioAssay AID1159580 (chemical genetic matrix, 2015).
The whole screen tested about 5,500 compounds, of which about 2,000 (36%) were called active. About 18% were inconclusive and are not listed. Cut-off read from the data, not from the text of the source: active = normalized growth mostly below about 0.91 (no sharp cut-off); inconclusive = no clear call, values can overlap the other calls; inactive = mostly above about 0.92. This is one part of the list.

Test: chemical genetic growth profiling, strain panel (AID 1159580);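 note: tested at 20 µM; growth read once vehicle control cultures reached saturation at 30 °C; 1 = growth at the plate median or of vehicle wells; lower values mean less growth of the strain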
Details: S. cerevisiae deletion strains, growth OD

Measured: normalized growth

N=C(N)c1ccc(N)cc1
inactive: locus YAL013W, strain DEP1, hits give low values 1.01 | locus YAL040C, strain CLN3, hits give low values 0.975 | locus YCL061C, strain MRC1 (second series), hits give low values 0.998 | locus YDR363W, strain ESC2, hits give low values 0.981 | locus YER002W, strain NOP16, hits give low values 0.997 | locus YGR229C, strain SMI1, hits give low values 1.01 | locus YMR307W, strain GAS1, hits give low values 1 | locus YNL128W, strain TEP1, hits give low values 0.978 | locus YNL153C, strain GIM3, hits give low values 1 | locus YNL175C, strain NOP13, hits give low values 1.01 | locus YNL197C, strain WHI3, hits give low values 0.994 | locus YNL224C, strain SQS1, hits give low values 0.968 | locus YOR083W, strain WHI5 (second series), hits give low values 0.981 | locus YPL241C, strain CIN2, hits give low values 1
